Insulin prom inh: TRM-6 insulin promoter activity inhibition | inhibition, % at 2 µM | TRM-6 cells (human fetal islet line), insulin promoter-eGFP reporter, imaging; reporter expression induced with tamoxifen | 0.9% of 130,000 active;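 active means inhibition above the mean plus 3 SD, with well images judged a real hit on visual review, cut at about 60% in these data, passing the limit was not always enough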
PTEN del growth: growth suppressors of cells with PTEN tumor suppressor deletion; HCT116 PTEN-null viability, CellTiter-Glo, 60 h; active compounds read low; viability, % at 10 µM; 1.2% of 140,000 active;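 active means viability at or below a set limit, 4 SD under the median of all tested compounds, cut at about 3.7% in these data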;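 further: PTEN knockout HCT116 line with beta catenin targeted HCT116 as companion control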
L major viab: Leishmania major promastigote growth inhibition. 9% of 200,000 active. Leishmania major promastigotes, resazurin fluorescence viability. inhibition, % at 10 µM; in the data active means inhibition above about 50%;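 further: promastigotes grown with compound for 44 hours at 28 °C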
ROMK primary: modulates human ROMK potassium channel activity. P48048. Tet-inducible ROMK, thallium flux fluorescence; actives lie on both sides. B-score at 10 µM. 2% of 130,000 active. AID 1918;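 active means signal ratio slope over the read window, or its plate-corrected B-score, at least 3 SD from the plate mean, either direction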;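 further: B-score of the F/F0 ratio slope over 7 to 12 s after thallium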
Target sequence (P48048 whole entry, looked up): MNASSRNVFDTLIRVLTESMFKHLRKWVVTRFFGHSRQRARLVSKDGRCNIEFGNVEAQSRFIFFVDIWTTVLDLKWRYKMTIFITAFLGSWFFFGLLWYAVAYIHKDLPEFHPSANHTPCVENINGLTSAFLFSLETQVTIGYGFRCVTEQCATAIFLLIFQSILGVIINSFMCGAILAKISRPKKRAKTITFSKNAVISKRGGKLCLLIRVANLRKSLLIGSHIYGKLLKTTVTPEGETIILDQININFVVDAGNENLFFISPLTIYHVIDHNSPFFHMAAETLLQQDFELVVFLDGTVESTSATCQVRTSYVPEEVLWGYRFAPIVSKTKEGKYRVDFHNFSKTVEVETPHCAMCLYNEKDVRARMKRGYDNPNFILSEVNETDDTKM
p97 ATPase inh: blocks human p97 ATPase activity; P55072; recombinant p97 ATPase, Kinase-Glo ATP luminescence, 3 h; inhibition, % at 8 µM; 0.42% of 220,000 active; AID 1481; in the data active means inhibition above about 15%;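 further: 0% = DMSO vehicle and 100% = wells lacking enzyme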
bCat KO growth: beta-catenin-lacking colon tumor cell growth suppression | HCT116 beta-catenin knockout viability, CellTiter-Glo, 60 h; active compounds read low | viability, % at 10 µM | 1.5% of 140,000 active | AID 818;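 active means viability at or under a set limit, the compound median less 4 SD, cut at about 6% in these data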;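 further: 0% = Hyamine 1622 control at 20 µM and 100% = untreated cell control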
* marks the source's active call; other numbers are inactive results; . = not tested or not shown. Compounds with a hit are over-represented: about 10% of the library has one in this group of screens.

SMILES | Insulin prom inh | PTEN del growth | L major viab | ROMK primary | p97 ATPase inh | bCat KO growth
COc1ccc(C2C3=C(Nc4ncnn42)c2ccccc2CCC3)cc1 (centres undefined) | . | 82 | 5 | . | -4 | 93
Cc1nc(CCNS(=O)(=O)c2cccnc2)cs1 | . | . | . | . | -1 | .
Cc1ccn2cc(-c3cccc(NS(C)(=O)=O)c3)nc2c1 | . | . | -1 | 1.8 | 6 | .
CC1CCN(c2cc(N3CCN(C(=O)c4ccc(F)c(F)c4)CC3)c([N+](=O)[O-])cc2F)CC1 | -75 | 65 | 3 | -0.8 | -7 | 69
Cc1cccc(-n2ncc3c(NCc4cccs4)ncnc32)c1 | 57 | 66 | 97* | . | 7 | 76
OCC1(CCOc2ccccc2)CCN(CC2=Cc3cc(Cl)ccc3OC2)CC1 | . | . | 94* | -0.15 | -11 | .
CSCCC(NC(=O)c1ccc(Cl)cc1)C(=O)NC(C)(C)C (centres undefined) | -4 | 94 | 2 | 1.3 | 0 | 91
O=C(Cc1ccccc1)NN1C(=O)C2C3C=CC(C4CC34)C2C1=O (centres undefined) | -27 | 103 | -4 | . | -1 | 83
CCCCOC(=O)c1cc(=O)[nH]c(=O)[nH]1 | 40 | . | -7 | 0 | 6 | .
CNC(=S)N(Cc1cccs1)Cc1cc2cc(OC)ccc2[nH]c1=O | 11 | 91 | 1 | . | 3 | 88
COc1ccc(CN2CC(C(=O)NCCC(C)C)CC2=O)cc1 (centres undefined) | 0 | . | 100* | 0.11 | -2 | .
Cc1ccc(Nc2nc(-c3c(C)nc4ncccn34)cs2)cc1 | -54 | 15 | 60* | . | 0 | 21
CCN(CC)CCNC(=O)C(=O)NCC1OCCN1C(=O)c1ccc2c(c1)OCO2 (centres undefined) | 19 | 99 | 54* | . | 1 | 97
c1ccc(-c2nc3c(ccc4ccccc43)[nH]2)nc1 | 38 | 40 | 100* | . | -2 | 31
CCN(CC)C(=N)/C(C#N)=N/Nc1ccc(C)cc1 | . | . | . | . | 0 | .
Cc1c(Cl)ccc2c(C(=O)NCCN3CCCCC3)cc(-c3ccccn3)nc12 | . | . | 79* | 0.044 | -5 | .
Cc1ccc(C(=O)CCNc2ccccc2)o1 | -12 | 45 | 94* | . | 3 | 27
N#Cc1c(-n2cccc2/C=N/O)sc2c1CCCC2 | 71* | 84 | 4 | -0.55 | -5 | 79
CN1CCN(NC(=O)c2cc(-c3ccccn3)nc3ccccc23)CC1 | . | . | 0 | 0.55 | 4 | .
O=[N+]([O-])c1cc(C(F)(F)F)ccc1N1CCCNCC1 | . | . | 79* | -1.1 | -4 | .
Cn1cc(CNC(=O)C2CCCCC2)cn1 | -16 | 103 | 1 | . | 2 | 99
COc1cccc(Nc2cc(C)nc3ccccc23)c1 | -14 | 52 | 88* | . | 4 | 52
N#Cc1c(-c2ccccc2)cc(-c2ccccc2)nc1SCC(=O)NCC(=O)O | . | . | . | . | 7 | .
Cc1ccc(C)c(S(=O)(=O)NCc2ccc(C(=O)N3CC(C)OC(C)C3)cc2)c1 (centres undefined) | 10 | 94 | -7 | -0.084 | -4 | 103
c1cnc2ccc(C(c3nnnn3C3CCCCC3)N3CCN(C4CCCCC4)CC3)cc2c1 (centres undefined) | 60 | . | 99* | . | 1 | .
SMILES | Insulin prom inh | PTEN del growth | L major viab | ROMK primary | p97 ATPase inh | bCat KO growth
Cc1cc(C)c(NC(=S)N(Cc2cccnc2)Cc2ccco2)c(C)c1 | 14 | 74 | 88* | -0.34 | -1 | 79
OCc1nc2ccccc2n1C/C=C/c1ccccc1 | 9 | 90 | 1 | . | -9 | 99
O=C1C(Cl)=C(NCCCN2CCOCC2)C(=O)N1CCc1ccccc1 | -20 | 87 | 97* | . | -3 | 92
Cc1cc(C(=O)CN2C(=O)NC3(CCCc4ccccc43)C2=O)c(C)n1C (centres undefined) | -22 | 100 | 7 | -0.11 | 0 | 100
c1ccc(CCN(Cc2ccccc2)C2CCN(C3CCCC3)CC2)cc1 | . | . | 92* | 0.15 | 0 | .
CCOC(=O)Nc1ccc(C(=O)/C=C/c2ccccc2)cc1 | . | . | . | 0.35 | 6 | .
O=C(O)c1ccccc1C(=O)NCC(O)c1ccccc1 (centres undefined) | . | . | . | . | 6 | .
COCCNC(=O)/C(C#N)=C/c1cccs1 | . | . | . | . | 5 | .
CCN(CC)C(=O)c1ccc(NS(=O)(=O)c2ccc(/C=C/C(=O)O)cc2)cc1 | 40 | . | -4 | 0.055 | -3 | .
CC1(C(=O)N/N=C/c2ccc([N+](=O)[O-])o2)CC1(Br)Br (centres undefined) | -94 | 2.5* | 98* | . | 3 | 2.6*
Cc1[nH]nc2ncc(C(=O)c3ccccc3O)cc12 | 80* | 79 | -11 | 0.73 | 12 | 84
